Test results: PubChem BioAssay (NCATS)
Active and inactive are the calls of the source. Calls follow the shape of the full dose curve.

target: Catechol O-methyltransferase (Homo sapiens) (UniProt P21964); assay: Confirmatory Screen for Target Class Profiling of Small Molecule Inhibitors of Methyltransferases (AID 1745852); settings: MTase-Glo luminescence, SAH detection, recombinant enzyme; measured here: COMT max response; stronger effect = lower value; as to activity change, negative = inhibition: % is scaled to controls: 0 for no effect and ±100 for the full control effect
Potency is read from the fitted curve at half-maximal effect.

Chain of Catechol O-methyltransferase (Homo sapiens) (P21964 whole entry, looked up): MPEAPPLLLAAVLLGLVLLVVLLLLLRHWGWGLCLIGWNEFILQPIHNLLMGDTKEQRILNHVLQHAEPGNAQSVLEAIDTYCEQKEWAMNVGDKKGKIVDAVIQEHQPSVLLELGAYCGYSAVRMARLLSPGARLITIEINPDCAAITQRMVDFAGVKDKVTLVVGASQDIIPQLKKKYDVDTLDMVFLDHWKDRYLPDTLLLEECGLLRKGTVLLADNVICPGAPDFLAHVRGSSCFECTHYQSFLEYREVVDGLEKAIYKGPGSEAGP

| SMILES | activity [%] |
| --- | --- |
| CCOC(=O)N1CCN(/[N+]([O-])=N/Oc2ccc([N+](=O)[O-])cc2[N+](=O)[O-])CC1 | -99.7 |
| CC(C)(C=O)Cc1cc(C(C)(C)C)c(O)c(C(C)(C)C)c1 | 2.63 |
| COc1ccc(/C=C2\COc3ccc(C)cc3C2=O)cc1O | 3.43 |
| CC(C)(C)c1ccc(S(=O)(=O)/C=C/C#N)cc1 | 0.864 |
| N.N.N.N.N.N.N.N.N.N.N.N.N.N.O.O.[Ru+4].[Ru+5].[Ru+5] | -14.7 |
| COC1=C(OC)C(=O)c2ccccc2C1=O | -44.1 |
| COc1cc(/C=C/C(=O)CC(=O)/C=C/c2ccc(O)c(OC)c2)ccc1O | -53.7 |
| CN1CCc2cccc3c2C1Cc1ccc(O)c(O)c1-3 (centres undefined) | 5.12 |
| O=C1NCc2c1c1c3ccccc3[nH]c1c1[nH]c3ccccc3c21 | -23.6 |
| O=C(O)CC[C@@H](C(=O)O)N1C(=O)c2ccccc2C1=O | -23.9 |
| COc1ccc(NC(=O)/C=C/c2ccc(Cl)cc2)cc1 | -21.5 |
| O=C(O)CNC(=O)C(CS)Cc1ccccc1 (centres undefined) | 9.44 |
| COc1cc(OC)c(/C=C2/C(=O)Nc3ccccc32)c(OC)c1 | -23 |
| O=Nc1ccc2oc(=O)ccc2c1 | 0.573 |
| COc1ccccc1CNCCCCCCNCCCCCCCCNCCCCCCNCc1ccccc1OC | 5.14 |
| O=C(c1cc(O)c(O)c([N+](=O)[O-])c1)c1ccccc1F | -103 |
| Oc1cc(O)cc(/C=C/c2ccc(O)c(O)c2)c1 | 119 |

target: Guanidinoacetate N-methyltransferase (Homo sapiens) (UniProt Q14353); assay: as above; settings: MTase-Glo luminescence, SAH detection, recombinant enzyme; activity change, negative = inhibition: at 57.3 µM (top of the series)

| SMILES | activity change, negative = inhibition [%] | Potency |
| --- | --- | --- |
| CCOC(=O)N1CCN(/[N+]([O-])=N/Oc2ccc([N+](=O)[O-])cc2[N+](=O)[O-])CC1 | -4.08 |  |
| CC(C)(C=O)Cc1cc(C(C)(C)C)c(O)c(C(C)(C)C)c1 | 1.77 |  |
| COc1ccc(/C=C2\COc3ccc(C)cc3C2=O)cc1O | -4.7 |  |
| CC(C)(C)c1ccc(S(=O)(=O)/C=C/C#N)cc1 | -1.56 |  |
| N.N.N.N.N.N.N.N.N.N.N.N.N.N.O.O.[Ru+4].[Ru+5].[Ru+5] |  | 30.6 µM (active) |
| COC1=C(OC)C(=O)c2ccccc2C1=O |  | 19.3 µM (active) |
| COc1cc(/C=C/C(=O)CC(=O)/C=C/c2ccc(O)c(OC)c2)ccc1O | -2.93 |  |
| CN1CCc2cccc3c2C1Cc1ccc(O)c(O)c1-3 (centres undefined) | 3.98 |  |
| O=C1NCc2c1c1c3ccccc3[nH]c1c1[nH]c3ccccc3c21 |  | 17.2 µM (active) |
| O=C(O)CC[C@@H](C(=O)O)N1C(=O)c2ccccc2C1=O | -2.85 |  |
| COc1ccc(NC(=O)/C=C/c2ccc(Cl)cc2)cc1 |  | 24.3 µM (active) |
| O=C(O)CNC(=O)C(CS)Cc1ccccc1 (centres undefined) | 4.59 |  |
| COc1cc(OC)c(/C=C2/C(=O)Nc3ccccc32)c(OC)c1 |  | 27.3 µM (active) |
| O=Nc1ccc2oc(=O)ccc2c1 | 3.53 |  |
| COc1ccccc1CNCCCCCCNCCCCCCCCNCCCCCCNCc1ccccc1OC |  | 0.153 µM (active) |
| O=C(c1cc(O)c(O)c([N+](=O)[O-])c1)c1ccccc1F | -5.06 |  |
| Oc1cc(O)cc(/C=C/c2ccc(O)c(O)c2)c1 | -14.6 |  |
